The nature of this assay: cell-free HIV fusion peptide-binding blockers – biochemical, uHTS, fluorescence dequenching, primary screen (AID 1986). The following applies: 30 min, stronger effect = higher value.
The mark [1] stands for this setting: measured here: repeat confirmation average inhibition, at 18.6 µM.

Inhibition data for 56 compounds are collected here from PubChem BioAssay AID1986 (Sanford-Burnham Center for Chemical Genomics, 2009).

In all, about 290,000 compounds went through this assay and about 890 (0.31%) were called active. Rule as the data show it: active = inhibition mostly above about 52% (no sharp cut-off); inactive = mostly below about 76%. Shown is part of a subset that was picked to be rich in actives.

Consider `Cc1c(N=C2N=C(NC(=O)NC(C)(C)C)c3ccccc32)c(=O)n(-c2ccccc2)n1C`, for which the inhibition (at 20 µM) is -0.2% (inactive).

Turning to `CCN(CC)c1ccc2c(Cl)cc(=O)oc2c1`, where the note is “at 20 µM”, the inhibition is 3.7% (inactive).

With `O=S(=O)(NCCC1CC1(Cl)Cl)c1ccccc1` (stereo not drawn), under “at 20 µM”, the inhibition is -2% (inactive).

As to `COc1cc2c(cc1NC(=O)CSc1nnc(Cc3cccs3)n1C)oc1ccccc12`, the inhibition (at 20 µM) was -3.3% (inactive).

In the case of `CC(=O)Oc1ccc2c(c1)O/C(=C\c1ccncc1)C2=O`, the inhibition is, setting by setting: (at 20 µM) 106% (active); under setting [1], 53%.

As for `O=C1NN(c2ccccc2)C(=O)/C1=C/c1ccc(Sc2ccc(Cl)cc2)o1`, the inhibition (at 20 µM) was 17.5% (inactive).

`COCCCn1c(=O)/c(=C\c2ccccc2OC(C)C)s/c1=C(/C#N)C(=O)Nc1ccc(C(=O)O)cc1`: where the note is “at 20 µM”, the inhibition is 77.3% (active).

As for `COc1ccc2c(n1)Sc1nc3ccccc3nc1N2`, the inhibition (at 20 µM) was 82.7% (active).

Regarding `CCOc1cc(/C=C2/C(=O)NN(c3cccc(Cl)c3)C2=O)ccc1O`, the inhibition (at 20 µM) was 31.4% (inactive).

Consider `CCOc1ccccc1-c1c2cc(O)c(=O)cc-2oc2cc(O)c(O)cc12`, for which the inhibition (at 20 µM) was 118% (active).

As to `O=[N+]([O-])c1c(NCCO)cc(N2CCC3(CC2)OCCO3)c2nonc12`, the inhibition (at 20 µM) is -2.2% (inactive).

`Cc1cc(N2CCCC2)ccc1/C=C1/C(=O)N(C)C(=S)N1C`: the inhibition (at 20 µM) is 9.5% (inactive).

For `CC(C)CN1CCC(=O)N(CCN=[N+]=[N-])CC1`, the inhibition (at 20 µM) was -1.2% (inactive).

As for `Cn1cccc1CC(=O)N/N=C\c1ccccc1`, under “at 20 µM”, the inhibition is -0.6% (inactive).

With `CCCN1C(=O)/C(=C/c2ccco2)SC1=Nc1ccc(OC)cc1`, the inhibition (at 20 µM) was 13.2% (inactive).

`CC[n+]1c(/C=C/c2c[nH]c3ccccc23)ccc2cc(C)ccc21`: for the setting “at 20 µM”, the inhibition is 142% (inactive).

With `CC(=O)N1CCC(=O)Nc2ccc([N+](=O)[O-])cc21`, the inhibition (at 20 µM) was -0.3% (inactive).

Regarding `Cc1ccc2[nH]cc(/C=C/c3cc[n+](C)cc3)c2c1`, for the setting “at 20 µM”, the inhibition is 160% (inactive).

As for `Cc1ccccc1NC(=O)CN1C(=O)S/C(=C\c2ccc(-c3cc(C(=O)O)ccc3C)o2)C1=O`, the inhibition (at 20 µM) was 69.3% (inactive) and the inhibition under setting [1] is 19.9%.

For the compound `Cc1nn(-c2ccc3ccccc3c2)c(=O)c2ccccc12`, the inhibition (at 20 µM) is 0% (inactive).

Take `CCS(=O)(=O)C1=NN2C(=N)/C(=C\c3ccc(OC(=O)c4ccco4)c(OC)c3)C(=O)N=C2S1`: where the note is “at 20 µM”, the inhibition was 34.9% (inactive).

Consider `COc1ccccc1C(=O)Nc1ccccn1`, for which the inhibition (at 20 µM) was 0.9% (inactive).

In the case of `Cc1ccc(/C=C(\C#N)C(=O)Nc2ccccn2)o1`, under “at 20 µM”, the inhibition was 0.3% (inactive).

As for `Cc1ccc(/C(N)=N/OC(=O)c2cccc(Cn3cc(C(F)(F)F)ccc3=O)c2)cc1`, the inhibition (at 20 µM) was -0.3% (inactive).

As to `CC(=O)Nc1sc(/C(C#N)=C\c2cccc(Cl)c2)nc1-c1ccc(C)cc1`, the inhibition (at 20 µM) was 61.1% (active) and the inhibition under setting [1] was found to be 75.8%.

For `O=C1c2cccc3c(N4CCCCC4)ccc(c23)C(=O)N1c1ccc(O)cc1`, the inhibition (at 20 µM) is 146% (inactive).

Consider `N#Cc1c(C(F)(F)F)cc(-c2ccccc2)nc1SCc1nc(N)nc(N2CCOCC2)n1`, for which the inhibition (at 20 µM) was 66.7% (active).

As to `Cc1ccc(/C=C2\SC(=S)N(/N=C/c3cc([N+](=O)[O-])ccc3O)C2=O)o1`, the inhibition (at 20 µM) was 82.2% (active).

Take `N#C/C(=C\c1ccc(N2CCOCC2)o1)C(=O)Nc1ccc(O)cc1`: the inhibition (at 20 µM) is 148% (inactive).

As for `O=C(Nc1cccc(O)c1)c1ccc([N+](=O)[O-])cc1Cl`, the inhibition (at 20 µM) was 0.3% (inactive).

For the compound `Cc1ccc(-c2nn(-c3ccccc3)cc2/C=C2\SC(=S)N(CCCCCC(=O)O)C2=O)o1`, the inhibition (at 20 µM) is 82% (active).

As for `O=C(N/N=C/c1ccncc1)c1cccs1`, under “at 20 µM”, the inhibition is -1.5% (inactive).

For `CCCNc1c(F)c(F)c2c(C)c3ccccc3nc2c1F`, the inhibition is 51.8% (active) (at 20 µM) and 159% under setting [1].

As to `COc1cc(/C=c2\sc3nc(=O)c(-c4ccccc4)nn3c2=O)ccc1OCCC(C)C`, the inhibition was 62.3% (inactive) (at 20 µM) and 39.1% under setting [1].

As to `O=C(CN1C(=O)NC2(CCCC2)C1=O)Nc1cccc(Cl)c1Cl`, where the note is “at 20 µM”, the inhibition was 0.8% (inactive).

`CCC1C/C(=C/c2ccco2)C(=O)/C(=C/c2ccco2)C1` (stereo not drawn): the inhibition is 68.9% (inactive) (at 20 µM) and 0.1% under setting [1].

On to `O=C(CCCc1ccccc1)Nc1ccccn1`, for which, under “at 20 µM”, the inhibition was -1.4% (inactive).

Turning to `CC(C)Cc1ccc(CN2CCCC(NC(=O)CCN3CCCO3)C2)cc1` (stereo not drawn), for the setting “at 20 µM”, the inhibition is -1.9% (inactive).

As for `CCN(CC(=O)Nc1c(F)cccc1F)C(=O)c1ccccc1F`, under “at 20 µM”, the inhibition was 0.4% (inactive).

`O=C(O)c1cccc(-n2cccc2C=C2C(=O)c3ccccc3C2=O)c1`: for the setting “at 20 µM”, the inhibition was 30.1% (inactive).

As to `Cc1ccc(OCc2cc(C(=O)N(C)CC3CCOCC3)no2)cc1C`, for the setting “at 20 µM”, the inhibition is -2% (inactive).

For `COc1cc2c(cc1NC(=O)CSc1ccc(C)cc1)oc1ccccc12`, the inhibition (at 20 µM) was 0.2% (inactive).

As to `COc1cc(/C=N/NC(N)=O)ccc1OCC(=O)Nc1ccc(C)c(C)c1`, the inhibition (at 20 µM) is 11.1% (inactive).

Consider `O=C(Nc1cccc(C(=O)Nc2ccc(Cl)cn2)c1)c1ccccc1`, for which the inhibition (at 20 µM) is 7.8% (inactive).

On to `Oc1c(C(Nc2ccccn2)c2cccnc2)cc(Cl)c2cccnc12` (stereo not drawn), for which the inhibition (at 20 µM) was -3.6% (inactive).

Consider `O=C1NC(=S)S/C1=C\C=C\c1ccc([N+](=O)[O-])o1`, for which the inhibition (at 20 µM) was 56.6% (active).

As to `C=CCOc1ccc(C2/C(=C(\O)c3ccc4c(c3)OCCO4)C(=O)C(=O)N2CCCN2CCOCC2)cc1` (stereo not drawn), the inhibition (at 20 µM) was -1.6% (inactive).

With `O=C1Nc2ccccc2Oc2cc([N+](=O)[O-])ccc21`, the inhibition (at 20 µM) was 13% (inactive).

Regarding `COC(=O)c1ccccc1NC(=O)COC(=O)[C@H](C)NC(N)=O`, the inhibition (at 20 µM) is -2.5% (inactive).

`CC1=CC2=NC(=O)/C(=C\c3ccc(-c4ccc(Cl)cc4)o3)C(=N)N2O1`: where the note is “at 20 µM”, the inhibition is 13.2% (inactive).

For `Cc1ccccc1C1=N/C(=C/c2cccs2)C(=O)O1`, for the setting “at 20 µM”, the inhibition is 4.6% (inactive).

On to `CCN1CCN(Cc2c(O)ccc3c2O/C(=C\c2ccccc2)C3=O)CC1`, for which the inhibition by setting is: (at 20 µM) 67.8% (inactive); under setting [1], 22.1%.

Turning to `COc1cc(/C=C2\SC(=Nc3ccccc3)N(Cc3ccco3)C2=O)ccc1OC(C)C(=O)O` (stereo not drawn), where the note is “at 20 µM”, the inhibition is 34.6% (inactive).

Consider `CCOC(=O)c1c(CC(C)C)csc1/N=C/C1=C(O)CCCC1=O`, for which, for the setting “at 20 µM”, the inhibition is 21.5% (inactive).

For `Cc1sc2nc3c(SC(C)C(=O)O)cc(C(=O)c4ccccc4O)cn3c(=O)c2c1C` (stereo not drawn), under “at 20 µM”, the inhibition was 20.4% (inactive).

Turning to `Cc1c(C(=O)O)c(=O)n(-c2ccccc2)n1-c1ccccc1`, the inhibition (at 20 µM) is 1.2% (inactive).

The inhibition is the change of the read-out against control, counted positive when it falls.
